Source: PubChem BioAssay
The entries come from a sample that favours hits as a whole.
Pf Dd2 inh: inhibitors of Plasmodium falciparum Dd2 growth; P. falciparum Dd2 growth, SYBR Green, 72 h; Potency, µM (doses to about 28.9 µM), for inactives: at the top dose activity, negative = inhibition, most hits filed as inhibitors; 120,000 compounds, 4.3% hits; AID 1347417; active = well fitted inhibition curve with a large enough effect;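 note: plate controls were DMSO vehicle for no effect and reference drug for full effect; nearly all actives have a fitted effect of over 65% in size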
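Infected erythrocytes (Dd2, 0.3% parasitemia, 2.5% hematocrit final) are added to compound in RPMI-1640/Albumax II medium, grown 72 h at 37C in low oxygen, then lysed with saponin/Triton-X containing SYBR Green and read by fluorescence.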
The depositor's hits bear a star; i = inactive; [ ] = another dose, or the depositor's remark. Potency is the fitted concentration of half-maximal effect.

SMILES	Pf Dd2 inh
COc1cccc(NCc2nnc3n2CCCCC3)c1	43%
O=C1NCCCCCCN(C(=O)c2cnccn2)[C@H]2C[C@H](c3nc(-c4cccnc4)no3)C[C@@H]12	-23%
CN1CCC(N2CCOC[C@H]2c2ncc(C(C)(C)C)[nH]2)CC1	9%[44.1 µM]
COc1ccc(C2C(C(=O)Nc3cccnc3)=C(C)Nc3nc(-c4ccccc4)nn32)cc1OC (stereo unspecified)	-15%
Cc1ccc(CN(C(=O)c2ccco2)c2ccc(CC(=O)NCc3ccccc3)cc2)cc1	i
CN1C[C@@H](NC(=O)c2ccc(F)cc2)C[C@H]1c1nc(-c2ccc(Cl)cc2)no1	i
COC(=O)c1c(-c2ccc(Cl)cc2)noc1N1CCN(c2ccc(C(C)=O)cc2)CC1	2%
COc1ccc(CN2CCC[C@H]2c2nc(-c3ccnc(N4CCOCC4)c3)no2)cc1	-26%[44.1 µM]
CCOC(=O)c1ccc(N2C(=O)c3[nH]nc(-c4ccccc4)c3C2c2cccs2)cc1 (stereo unspecified)	7.1µM*
COc1cccc(CNC(=O)CN2C(=O)NC3(CCOCC3)C2=O)c1OC	16%
C[C@@H](NS(=O)(=O)c1ccccc1)c1onc(-c2ccc(F)cc2)c1C(=O)O	42%[44.1 µM]
COc1cccc(C2=CC(c3cc(Br)ccc3F)n3nnnc3N2)c1 (stereo unspecified)	-5%
CN1CCN(c2ncc3c(n2)CCN(Cc2ccc(Br)s2)C3)CC1	-9%
COc1ccc(OC)c(NC(=O)c2cccn2-c2nnc(N3CCCCC3)s2)c1	-25%
Cc1ccccc1C(=O)Nc1nnc(S(=O)(=O)N2c3ccccc3CC2C)s1 (stereo unspecified)	-12%
Cc1cccnc1C(=O)N[C@@H]1CN(Cc2ccccc2)C[C@H]1CN(C)C	0%
O=C(c1ccccc1F)N1CCC2(CC1)N=C(c1ccc(Cl)cc1)NO2	i
COc1ccc(S(=O)(=O)N2CCc3c(C(=O)Nc4cccc(C)c4)cccc32)cc1	i
Cc1cccc(-c2noc(-c3ccccc3OCC(=O)Nc3ccc([N+](=O)[O-])cc3)n2)c1	13%
CCCS(=O)(=O)N1CC(c2noc(C3CCCN3CC3CC3)n2)C1 (stereo unspecified)	-16%
COC(=O)c1ccc(NC(=O)CSc2cn(CC(=O)N3CCCCC3)c3ccccc23)cc1	-9%
O=C1CC(c2ccccc2)N(C(=O)NCc2ccccc2)CCCCCN1 (stereo unspecified)	-2%
CCS(=O)(=O)Nc1ccc(C)n(CC(=O)NCc2ccccc2C)c1=O	i
COc1cccc(Nc2sc(C(=O)c3ccc(Cl)cc3)c(N)c2C(=O)NCCc2ccc(OC)c(OC)c2)c1	-20%
COc1ccc(NC(=O)c2ccc3c(c2)OCC(=O)N(C)C3)c(F)c1	-5%[44.1 µM]
SMILES	Pf Dd2 inh
O=C(c1ccccc1F)N1CCn2c(nn(-c3ccc(F)cc3F)c2=O)C1	2%
Cc1cc(C(=O)N2CCN(c3ccc(F)cc3)CC2)c2c(C)nn(-c3cccc(Cl)c3C)c2n1	25%
O=C(Nc1nccs1)c1ccc2c(c1)OCCN(CCC(F)(F)F)C2	-7%[44.1 µM]
CCN(Cc1ccccc1)c1nc2c(S(=O)(=O)c3ccccc3)nnn2c2ccc(Cl)cc12	6.3µM*
COc1ccccc1CNC(=O)c1ccc(CSc2nc3ccncc3n2Cc2cccc(F)c2)cc1	3.5µM*
COCC(=O)NCCC1CCN(C(=O)Nc2ccc(F)cc2)CC1	-11%
O=C(Nc1ccc(C(F)(F)F)cc1)c1cc(S(=O)(=O)NC2CCCCCC2)ccc1F	5.6µM*
CN(Cc1nc(-c2ccccc2)cs1)C(=O)COc1ccc(F)cc1F	-12%
Cc1cccc(Nc2ncncc2-c2nc(-c3ccccc3)no2)c1C	-11%
CCS(=O)(=O)Nc1ccc(C(=O)N2Cc3nnc(C)n3C(C)C2)cc1 (stereo unspecified)	-2%
Cc1cccc2nc(C(=O)N3CCC(=O)N(CC4CC4)C(C(C)C)C3)cn12 (stereo unspecified)	3%
CSc1ccc2cc(CN3CC[C@@H](O)C3)c(-c3ccc(Cl)cc3)nc2c1	11µM*
O=C(Nc1cccc(F)c1)N1CCc2c(nc3cc(-c4ccccc4Cl)[nH]n3c2=O)C1	i
C=CCNC(=O)O[C@@H]1CC(C(=O)N[C@@H](Cc2ccc(OC)cc2)C(N)=O)=C[C@@H](NC(=O)c2ccc(OC)cc2)[C@H]1O	-2%
COc1ccc(C)nc1-c1cnc2ccccc2c1	-5%
COc1ccc(-c2cc(-c3cnc4[nH]ccc4c3)cn3cncc23)cc1	6.3µM*
COCCCNC(=O)c1[nH]c2cc(OC)ccc2c1Sc1ccc(C)cc1	25%
COc1ccc(Nc2cc(C(=O)NCCCN(C)C3CCCCC3)c3ccccc3n2)cc1	5.6µM*
COc1ccc(S(=O)(=O)N2CCN(C(=O)c3cc(-c4ccc(Br)cc4)n[nH]3)CC2)cc1OC	-18%
